The panel holds about 83,000 compounds, 20% with a hit somewhere; the sample as a whole holds those more often.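 Assay: single dose, 48 h. Readout: percent growth (0 = no net growth; negative = cell death). Active: <10.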 A number with no mark means an inactive call. The source made the active and inactive calls.
Assays:
Assay in all cases: NCI-60 one-dose screen, 48 h (100 = growth as untreated, 0 = no growth, -100 = all killed)
Conditions in all cases: 10 µM unless noted
RPMI-8226 leukemia = system: RPMI-8226 leukemia
OVCAR-8 ovarian = system: OVCAR-8 ovarian
OVCAR-5 ovarian = system: OVCAR-5 ovarian
OVCAR-4 ovarian = system: OVCAR-4 ovarian
SK-OV-3 ovarian = system: SK-OV-3 ovarian
IGROV1 ovarian = system: IGROV1 ovarian
OVCAR-3 ovarian = system: OVCAR-3 ovarian
HS 578T breast = system: HS 578T breast
NCI/ADR-RES ovarian = system: NCI/ADR-RES ovarian
T-47D breast = system: T-47D breast
BT-549 breast = system: BT-549 breast
MDA-MB-435 melanoma = system: MDA-MB-435 melanoma
SW-620 colon = system: SW-620 colon
MCF7 breast = system: MCF7 breast
HCT-116 colon = system: HCT-116 colon
HCC-2998 colon = system: HCC-2998 colon
KM12 colon = system: KM12 colon

| SMILES | growth (RPMI-8226 leukemia) | growth (OVCAR-8 ovarian) | growth (OVCAR-5 ovarian) | growth (OVCAR-4 ovarian) | growth (SK-OV-3 ovarian) | growth (IGROV1 ovarian) | growth (OVCAR-3 ovarian) | growth (HS 578T breast) | growth (NCI/ADR-RES ovarian) | growth (T-47D breast) | growth (BT-549 breast) | growth (MDA-MB-435 melanoma) | growth (SW-620 colon) | growth (MCF7 breast) | growth (HCT-116 colon) | growth (HCC-2998 colon) | growth (KM12 colon) |
| --- | --- | --- | --- | --- | --- | --- | --- | --- | --- | --- | --- | --- | --- | --- | --- | --- | --- |
| COc1ccc(OC)c(/C=C/c2nnc(Nc3ccccc3)o2)c1 | 103% | 105% | 93.2% | 102% | 109% | 109% | 103% | 98.5% | 94.1% | 80.4% | 97.1% | 89.1% | 113% | 98.3% | 103% | 102% | 89% |
| O=C(/C=C/c1sc(Cl)nc1Cl)c1ccccc1 | 14% | 93.5% | 99.5% | 108% | 103% | 91.9% | 46% | 103% | 101% | 98.3% | 107% | 99.4% | 33% | 32.8% | 34% | 49.3% | 85.7% |
| COc1cc(CCC[P+](c2ccccc2)(c2ccccc2)c2ccccc2)c(OC)c2c1OCO2 | 10.4% | 9.83% (active) | 64.6% | 11.1% | 27.2% | 32.5% | 5% (active) | 38.4% | 98.5% | 13.9% | 15.8% | 3.48% (active) | 31.1% | 9.9% (active) | 16.4% | 26.7% | 6.93% (active) |

From PubChem BioAssay (NCI)
